Measurements published in the supplement of paper PMC13380429.

Tested on: Vero E6 infected with SARS-CoV-2
Assay: inhibition of SARS-CoV-2 cytopathic effect; higher = more antiviral protection, active = above 15
Conditions: 48 h

Measured: inhibition of SARS-CoV-2 cytopathic effect

N=C1NC(=O)/C(=C/c2ccc(O)cc2)S1 [mirin]
inactive: 1 nM -0.65% | 8.33 nM 0.66% | 100 nM -0.71% | 833.33 nM -3.88% | 10000 nM 1.33%

CC[C@@]1(O)C(=O)OCc2c1cc1n(c2=O)Cc2cc3ccccc3nc2-1 [camptothecin]
inactive: 1 nM -1.27% | 8.33 nM 1.92% | 100 nM -1.93% | 833.33 nM -11.9% | 10000 nM -20.7%

C=CCN1CCCC1CNC(=O)c1cc2nn[nH]c2cc1OC (stereo not given) [alizapride]
inactive: 1 nM 0.31% | 8.33 nM 1.78% | 100 nM -1.64% | 833.33 nM -1.24% | 10000 nM -0.58%

O=S1(=O)CCN(CN2CCS(=O)(=O)NC2)CN1 [taurolidine]
inactive: 1 nM 0.08% | 8.33 nM 2.04% | 100 nM -0.86% | 833.33 nM -0.85% | 10000 nM 0.19%

Nc1ncnc2c1c(COc1cccc(Cl)c1)nn2C1CCOCC1
inactive: 1 nM -1.11% | 8.33 nM -0.68% | 100 nM -0.3% | 833.33 nM -1.57% | 10000 nM -0.4%

O=C(O[C@H]1C[N+]2(CCCOc3ccccc3)CCC1CC2)C(O)(c1cccs1)c1cccs1 [aclidinium]
inactive: 1 nM -0.75% | 8.33 nM -1.25% | 100 nM -2.4% | 833.33 nM 1.93% | 10000 nM 1.6%

Cn1cc(-c2ccc3ncc(Cc4ccc5ncccc5c4)n3n2)cn1
inactive: 1 nM -4.59% | 8.33 nM -2.71% | 100 nM -1.81% | 833.33 nM 2.47% | 10000 nM 3.49%

CC(C)Cc1ccc([C@@H](C)C(=O)NCCO)cc1 (racemic) [mabuprofen]
inactive: 1 nM -1.95% | 8.33 nM -2.13% | 100 nM -0.66% | 833.33 nM -0.72% | 10000 nM -4.85%

N#Cc1ccc(COC[C@H]2O[C@@H](n3c(NCc4ccc(Cl)c(Cl)c4)nc4c(N)ncnc43)[C@H](O)[C@@H]2O)cc1
inactive: 1 nM 2.98% | 8.33 nM -0.66% | 100 nM -1.89% | 833.33 nM -0.44% | 10000 nM -3.34%

CCOC(=O)c1ccc(-c2ccc(OC(=O)N(C)Cc3cccc(-c4ccncc4)c3)cc2)cc1
inactive: 1 nM 2.8% | 8.33 nM -0.08% | 100 nM 3.06% | 833.33 nM 4.52% | 10000 nM 4.58%

CN(C)[C@@H]1C(O)=C(C(N)=O)C(=O)[C@@]2(O)C(O)=C3C(=O)c4c(O)ccc(Cl)c4[C@@H](O)[C@H]3C[C@@H]12 [demeclocycline]
inactive: 1 nM 1.68% | 8.33 nM 1.08% | 100 nM 0.96% | 833.33 nM 1.19% | 10000 nM 2.34%

C[C@@H](N[C@H]1CCCC[C@@H]1NC(=O)c1ccc(Cl)cc1)c1cccc2ccccc12 [Calhex-231]
inactive: 1 nM -0.12% | 8.33 nM -0.88% | 100 nM 1.31% | 833.33 nM 5.65% | 10000 nM -1.86%

O=C(Cc1ccc(Cl)c(Cl)c1)N1CCCC[C@@H]1CN1CCCC1
inactive: 1 nM -0.96% | 8.33 nM 2.64% | 100 nM 1.57% | 833.33 nM -0.63% | 10000 nM -4.8%

COc1ccc(C(=O)N2CCCC2=O)cc1 [aniracetam]
inactive: 1 nM 0.63% | 8.33 nM 0.43% | 100 nM 0.75% | 833.33 nM 0.1% | 10000 nM 0.6%

O=C(O)c1cc(O)c2c(c1)C(=O)c1cccc(O)c1C2=O [rhein]
inactive: 1 nM -0.32% | 8.33 nM -0.35% | 100 nM -3.51% | 833.33 nM -0.03% | 10000 nM -2.1%

N#Cc1ccccc1OCC(O)CNCCNC(=O)Nc1ccccc1 (stereo not given)
inactive: 1 nM 0.6% | 8.33 nM 0.87% | 100 nM -0.54% | 833.33 nM 0.35% | 10000 nM -2.72%

OC(c1cc(C(F)(F)F)nc2c(C(F)(F)F)cccc12)C1CCCCN1 (stereo not given) [mefloquine]
active: 10000 nM 73.3%
inactive: 1 nM -1.64% | 8.33 nM 0.59% | 100 nM -0.03% | 833.33 nM -3.31%

CN(C(=O)c1ccc(F)cc1C(F)(F)F)C1CCN(c2nnc(-c3ccnn3C)c3ccccc23)CC1 [taladegib]
inactive: 1 nM 0.16% | 8.33 nM -6.09% | 100 nM -5.17% | 833.33 nM -5.9% | 10000 nM -5.54%

CCCCC1CCC(c2nc(-c3ccncc3)no2)CC1 (stereo not given)
inactive: 1 nM 1.12% | 8.33 nM 0.82% | 100 nM -0.05% | 833.33 nM 0.32% | 10000 nM 2.33%

COc1cc(N)c(Cl)cc1C(=O)CCC1CCN(CCNS(C)(=O)=O)CC1
inactive: 1 nM -0.46% | 8.33 nM -0.03% | 100 nM 0.79% | 833.33 nM 0.95% | 10000 nM -0.74%
